RORgamma inh = blocks mouse ROR gamma transcriptional activity; AID 2551; Drosophila S2 Gal4-RORgamma UAS-luciferase reporter, 20 h; 310,000 tested, 5.4% active; Potency, µM (doses to about 53.6 µM), inactives show top-dose activity change, negative = inhibition, hits mostly inhibitors; P51450; note: nearly all actives have a fitted effect of over 60% in size
Target sequence (P51450 whole entry, looked up, the tested form may be a part): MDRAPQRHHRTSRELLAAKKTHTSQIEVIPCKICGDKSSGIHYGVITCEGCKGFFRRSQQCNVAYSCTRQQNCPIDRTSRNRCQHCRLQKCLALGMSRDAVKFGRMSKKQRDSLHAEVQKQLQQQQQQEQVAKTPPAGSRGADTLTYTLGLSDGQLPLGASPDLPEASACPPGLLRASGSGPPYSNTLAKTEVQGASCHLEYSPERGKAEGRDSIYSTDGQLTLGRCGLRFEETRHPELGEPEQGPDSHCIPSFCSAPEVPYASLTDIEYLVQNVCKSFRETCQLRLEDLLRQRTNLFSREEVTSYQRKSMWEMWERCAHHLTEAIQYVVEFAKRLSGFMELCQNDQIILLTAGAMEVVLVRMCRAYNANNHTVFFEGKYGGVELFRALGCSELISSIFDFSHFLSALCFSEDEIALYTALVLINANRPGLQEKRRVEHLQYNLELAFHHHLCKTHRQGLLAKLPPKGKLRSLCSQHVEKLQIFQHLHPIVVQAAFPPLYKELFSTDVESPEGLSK
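Luciferase reporter read in Schneider cells carrying Gal4-RORγ (mouse) and UAS-Photinus luciferase; cells given compound 1 h before 700 uM copper sulfate induction, then incubated 20 h at ambient temperature.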
DT40 TDP1 no CPT = qHTS for Inhibitors of human tyrosyl-DNA phosphodiesterase 1 (TDP1): qHTS in cells in absence of CPT; 420,000 tested, 15% active; Potency, µM (doses to about 46.2 µM), inactives show top-dose activity change, negative = growth inhibition, most hits filed as inhibitors; DT40 Tdp1-/- hTDP1 cells, no CPT, ATP luminescence, 48 h; note: nearly all actives have a fitted effect of over 55% in size
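Stably hTDP1-transfected Tdp1-null chicken DT40 cells were treated with library compounds minus camptothecin and grown for at least 48 hr at 37 °C, after which cellular ATP was quantified by luminescence.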
DT40 TDP1 CPT = DT40-hTDP1 cell growth loss with CPT; chicken DT40 Tdp1-/-;hTDP1 cells + 20 nM CPT, ATP luminescence, 48 h; Potency, µM (series often up to 46.2 µM), without a hit: at the highest dose activity change, negative = growth inhibition, hits mostly inhibitors; 420,000 tested, 12% active; note: nearly all actives have a fitted effect of over 55% in size
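Chicken DT40 Tdp1-/- cells stably complemented with human TDP1 were seeded at 400 cells/well in medium containing 20 nM camptothecin, exposed to pin-transferred compounds, and grown at 37 °C for at least 48 hr. Viability was read as ATP luminescence.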
Gal4-VP16 FLuc = counter-screen for ROR gamma inhibitors: Gal4-VP16 reporter | 310,000 tested, 3.5% active | Drosophila S2 Gal4-VP16 UAS-luciferase, luminescence, 20 h | Potency, µM (titrated, usually from 53.6 µM), without a hit: at the top dose activity, negative = inhibition, hits mostly inhibitors | AID 2546;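 note: Gal4-VP16 expression switched on by copper sulfate through the metallothionein promoter; nearly all actives have a fitted effect of over 50% in size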
TDP1 inh = TDP1 (human) enzyme inhibition | recombinant TDP1, AlphaScreen DNA substrate cleavage | Potency, µM (doses to about 130 µM), for the others: at the top dose activity change, negative = inhibition, usual class: inhibitors | 350,000 tested, 0.28% active; note: nearly all actives have a fitted effect of over 40% in size
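AlphaScreen read-out: signal falls as enzyme removes the 3' tyrosine-FITC from a 5'-biotinylated DNA oligo (15 nM, 5 min, RT). Enzyme was E. coli-made recombinant Tdp1 at 1 nM, exposed to compound for 15 min beforehand; beads 10 ug/ml, 10 min.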
* hit, by the source's call; ! = a repeat was not active. This is a sample that favours compounds with a hit; in the whole collection about 19% have one here. Calls come from the whole dose curve; as a rule, active = well fitted curve in the direction sought with a large enough effect; inconclusive = small, poorly fitted or top-dose-only effect, or another doubt; inactive = no such curve, though single readings can be large; an effect the other way counts as inactive or inconclusive. % is set by controls: 0 for no effect and ±100 for the full control effect; potency is the fitted concentration of half-maximal effect.

`Cc1cccc(C)c1-n1ncc(C(=O)Nc2ccc3c(c2)OCO3)c1C1CCN(C(=O)OC(C)(C)C)CC1` gave DT40 TDP1 no CPT inconclusive, DT40 TDP1 CPT inconclusive and TDP1 inh 7%.
For O=C(Nc1cccc(C(=O)OCc2cc(=O)n3c4c(sc3n2)CCCC4)c1)c1cccc(Cl)c1 the results were DT40 TDP1 no CPT inconclusive, DT40 TDP1 CPT -20% and TDP1 inh 1%.
`COc1cc(OC)c(NC(=O)c2sc3nc4n(c(=O)c3c2C)CCCC4)cc1Cl` gave DT40 TDP1 no CPT 3%, DT40 TDP1 CPT 34% and TDP1 inh 5%.
Screening N#Cc1c(NC(=O)c2cc(C3CC3)on2)sc2c1CCC2 returned RORgamma inh 4%, DT40 TDP1 no CPT 12µM*, DT40 TDP1 CPT 10µM*, Gal4-VP16 FLuc 10% and TDP1 inh -7%.
Screening Cc1cccc(NC2=NCC(=O)N2CCc2ccccc2)c1 returned RORgamma inh 0%, DT40 TDP1 no CPT 1%, DT40 TDP1 CPT -11%, Gal4-VP16 FLuc 2% and TDP1 inh 4%.
O=C(Nc1ccc(Cl)cc1)C1CC(=O)n2c(nc3ccccc32)N1 (configuration not stated) was read as RORgamma inh -1%, DT40 TDP1 no CPT -7%, DT40 TDP1 CPT 2%, Gal4-VP16 FLuc -2% and TDP1 inh 2%.
`Cn1cc(C2=C(c3ccc(Cl)cc3Cl)C(=O)NC2=O)c2ccccc21` gave RORgamma inh inconclusive, DT40 TDP1 no CPT 11µM*!, DT40 TDP1 CPT inconclusive, Gal4-VP16 FLuc -5% and TDP1 inh 1%.
`CC1=Nn2c(nnc2-c2ccccc2Cl)SC1` gave RORgamma inh -23%, DT40 TDP1 no CPT 7%, DT40 TDP1 CPT 13%, Gal4-VP16 FLuc -4% and TDP1 inh 8%.
For CCC(Sc1nc2ncccc2[nH]1)C(=O)Nc1cccc(OC)c1 (configuration not stated) the results were DT40 TDP1 no CPT inconclusive, DT40 TDP1 CPT inconclusive and TDP1 inh 10%.
Screening Cc1ccc(C(=O)NNC(=S)NC(=O)c2ccccc2)cc1 returned DT40 TDP1 no CPT 16µM* and DT40 TDP1 CPT 18µM*.
`O=C(Nc1cc(C(F)(F)F)ccc1N1CCOCC1)c1ccc2ccccc2n1` gave RORgamma inh 11%, DT40 TDP1 no CPT inconclusive, DT40 TDP1 CPT inconclusive, Gal4-VP16 FLuc -9% and TDP1 inh 0%.
COc1ccc(-c2c3c(=O)n(C)c(=O)n(C)c3cn2-c2ccccc2O)cc1 was read as RORgamma inh 8%, DT40 TDP1 no CPT -27%, DT40 TDP1 CPT inconclusive and Gal4-VP16 FLuc 6%.
For COc1ccc(N2CCN(S(=O)(=O)c3ccc4c(c3)CC(C)N4C(C)=O)CC2)cc1 (configuration not stated) the results were DT40 TDP1 no CPT inconclusive, DT40 TDP1 CPT 6.5µM* and TDP1 inh 2%.
